Screening results: PubChem BioAssay, National Center for Advancing Translational Sciences (NCATS)
LmPK inh = qHTS Assay for Inhibitors of Leishmania Mexicana Pyruvate Kinase (LmPK); Potency, µM (series often up to 57.5 µM), inactives show top-dose activity change, negative = inhibition, usual class: inhibitors; actives 0.37% (n = 290,000); purified LmPK, Kinase-Glo ATP luminescence, 1 h; AID 1721, 2009; Q27686; also: potency is read from the fitted curve at half-maximal effect; % is scaled to controls: 0 for no effect and ±100 for the full control effect
Target sequence (Q27686 whole entry, looked up): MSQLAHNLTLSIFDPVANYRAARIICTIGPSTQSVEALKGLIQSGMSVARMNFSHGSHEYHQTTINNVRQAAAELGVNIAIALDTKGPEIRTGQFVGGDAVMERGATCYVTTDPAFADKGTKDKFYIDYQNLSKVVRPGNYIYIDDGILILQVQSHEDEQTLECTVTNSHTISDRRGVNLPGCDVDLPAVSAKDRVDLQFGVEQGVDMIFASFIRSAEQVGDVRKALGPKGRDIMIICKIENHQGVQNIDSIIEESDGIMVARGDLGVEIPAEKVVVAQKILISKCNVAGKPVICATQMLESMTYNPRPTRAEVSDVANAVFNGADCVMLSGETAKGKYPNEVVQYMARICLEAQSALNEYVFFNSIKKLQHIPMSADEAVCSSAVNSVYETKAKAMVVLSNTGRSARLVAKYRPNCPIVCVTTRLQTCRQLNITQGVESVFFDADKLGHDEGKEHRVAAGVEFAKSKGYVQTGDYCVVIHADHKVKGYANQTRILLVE
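Pyruvate kinase activity monitored as ATP production (luciferase luminescence). Conditions: 0.1 nM enzyme, 0.5 mM PEP, 0.1 mM ADP, 1 h, RT; normalized against uninhibited and no-enzyme wells.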
Pf growth 48h = Primary qHTS for delayed death inhibitors of the malarial parasite plastid, 48 hour incubation. P. falciparum luciferase growth in erythrocytes, 48 h. Potency, µM (highest dose often 28.7 µM), without a hit: at the top dose activity change, negative = inhibition, most hits filed as inhibitors. actives 5.9% (n = 310,000); also: potency is read from the fitted curve at half-maximal effect; % is scaled to controls: 0 for no effect and ±100 for the full control effect
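Parasite viability was followed by luminescence of a genomically integrated firefly luciferase. Cultures held 0.1% parasitemia at 2% hematocrit (final), incubated under 5% CO2 at 37 C.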
Shiga toxin inh = A qHTS for Small Molecule Inhibitors of Shiga Toxin | AID 2315, 2010 | Vero cells, Shiga toxin protein synthesis inhibition reporter | actives 9.2% (n = 290,000) | inhibition, % at 38.7 µM; in the data active = inhibition mostly above about 28%, no sharp cut-off; inactive = mostly below about 43%; also: 0% is about no effect
Pf growth 96h = Primary qHTS for delayed death inhibitors of the malarial parasite plastid, 96 hour incubation; P. falciparum luciferase reporter growth, 96 h; Potency, µM (highest dose often 28.7 µM), for inactives: at the top dose activity change, negative = inhibition, hits mostly inhibitors; actives 6.9% (n = 320,000); AID 504834, 2011; also: potency is read from the fitted curve at half-maximal effect; % is scaled to controls: 0 for no effect and ±100 for the full control effect
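Two parasite generations (96 h, 37 C, 5% CO2) of compound exposure in infected erythrocytes (0.05% parasitemia, 2% hematocrit). Luciferase-reporter P. falciparum; decreased luminescence indicates inhibited growth, aimed at apicoplast-acting delayed death.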
CHX counter = Cycloheximide Counterscreen for Small Molecule Inhibitors of Shiga Toxin; cell reporter, cycloheximide protein synthesis inhibition counterscreen; max response, %; actives 12% (n = 300,000); AID 2314, 2010; in the data active = max response mostly above about 13%, no sharp cut-off; inactive = mostly below about 14%; also: read at 38.3 µM for the half of the compounds with a filed dose; 0% is about no effect
The depositor's hits bear a star; u = inconclusive; x = no result given; [ ] = dose if it differs, or a comment. Sampled rows, rich in hits. Any-hit rate of the full collection: about 22%. Unless noted, calls follow the shape of the dose curve; as a rule, active = well fitted inhibition curve with a large enough effect; inconclusive = small, poorly fitted or top-dose-only effect, or another doubt; inactive = no such curve, though single readings can be large or run the other way.

SMILES	LmPK inh	Pf growth 48h	Shiga toxin inh	Pf growth 96h	CHX counter
COc1cccc(CN(C)CC(O)COc2cc(Cl)ccc2Cl)c1 (centres undefined)	-7.9%	10.4µM*	-1.9	u	0.9
CCOc1ccc(CN(C)C(=O)CN2C(=O)NC(c3ccccc3)(c3ccccc3)C2=O)cc1	x	13.1µM*	x	u	x
CCN(CC)S(=O)(=O)c1cc(NC(=O)CNc2cccc(S(=O)(=O)N3CCCC3)c2)ccc1C	x	11.7µM*	x	u	x
S=c1nc(Cc2ccccc2)[nH]c2ccccc12	3.4%	x	-7.2	u	-2.1
CSc1ccccc1OCc1cc(C(=O)NC(C)Cc2cccc(C)n2)no1 (centres undefined)	2.0%	10.4µM*	88.3*	u	49.0*
CC(=O)Nc1cccc(C(=O)OCC(=O)NC(=O)c2ccccc2)c1	x	35.8%	x	39.8%	x
CCOc1cccc(N(C(=O)C2COc3ccccc3O2)C(C(=O)NC2CCCCC2)c2ccc(O)cc2)c1 (centres undefined)	-1.3%	13.1µM*	-5.8	56.9%	-1.4
O=C1C2CC=CCC2C(=O)N1Cc1ccccc1 (centres undefined)	3.8%	18.5%	4.4	-10.7%	-2.5
COc1cccc(C(=O)Oc2c(Br)cc(Br)cc2/C=N/NC(=O)c2cc(C)[nH]n2)c1	10.9%	u	-4.6	4.2%	7.1
COc1ccc(CCNc2ccc([N+](=O)[O-])cn2)cc1	3.9%	u	-2.0	13.1µM*	-3.0
COc1cc(C(=O)OCC(=O)NC2CCCCCC2)ccc1OCC(C)C	x	-19.2%	x	3.8%	x
Cc1ccc(SCC(c2ccccc2)N2CCN(C)CCC2=O)cc1 (centres undefined)	x	x	52.4*	x	31.1*
C=CCN1C(c2cccc(C(F)(F)F)c2)=CS/C1=C(/C#N)c1nnc(N2CCOCC2)n1-c1ccccc1	-1.2%	10.4µM*	-18.5	11.7µM*	-6.0
O=C(O)/C=C/C(=O)N1CCN(C(c2ccccc2)c2ccccc2)CC1	8.1%	-10.5%	-5.3	u	6.2
Cc1oc2c(cc(NS(=O)(=O)c3ccc(Cl)cc3)c3ccccc32)c1C(=O)O	2.4%	1.6%	-5.1	-8.3%	-0.1
CC(C)(C)c1ccc(C(=O)NC(=S)N2CCOCC2)cc1	-20.8%	-79.6%	91.8*	2.62µM*	45.7*
COc1ccc(CCNC(=O)c2cc(-c3ccc(Cl)c(Cl)c3)oc2C)cc1	-1.0%	5.8%	-6.2	15.2%	7.7
CCn1cc(C(=O)N[C@@H](CCSC)C(=O)NCCCN2CCOCC2)c(=O)c2cc3c(cc21)OCO3	-2.7%	6.4%	-10.7	26.9%	2.1
CC(=O)Nc1sc2c(c1C(N)=O)CCCC2	2.3%	8.2%	-19.2	3.7%	-8.2
CCOC(=O)c1c(C)c(C(=O)Nc2ccc(N(C)C)cc2)c(C)n1CC	2.5%	59.6%	50.9	x	21.9*
C=CCN(CC=C)C(=O)c1cccc(S(=O)(=O)N2c3ccccc3CC2C)c1 (centres undefined)	6.3%	2.33µM*	-6.9	u	-1.4
O=C(CN1CCCCCC1)N/N=C/c1ccc2ccccc2c1	1.0%	6.2%	74.4*	u	43.3*
C=CCn1c(C)c(C(C)=O)c(N2CCN(C(c3ccccc3)c3ccccc3)CC2)nc1=S	9.7%	u	9.7	u	0.6
c1ccc(OCCSc2nnc3sc4ccccc4n23)cc1	-23.8%	182.8%	44.8*	19.6%	15.6
Cc1nc2cc(N3CCCCC3)c(NC(=O)c3ccncc3)cc2c(=O)n1Cc1ccc(Cl)cc1	-3.8%	x	15.8	u	-1.6
SMILES	LmPK inh	Pf growth 48h	Shiga toxin inh	Pf growth 96h	CHX counter
CCOCCCNC(=O)CN1C(=O)NC(Cc2c[nH]c3ccccc23)C1=O (centres undefined)	1.0%	19.5%	-6.4	6.6%	-5.5
O=C(N/N=C/c1cc([N+](=O)[O-])ccc1O)C12CC3CC(CC(C3)C1)C2	11.9%	8.28µM*	19.6	33.7%	25.1*
O=C1CC(N(C(=O)c2ccco2)c2cccc(Cl)c2)C(=O)N1c1cccc(Cl)c1 (centres undefined)	-5.5%	x	-3.6	-8.8%	1.4
COc1ccc(CN2CCN(S(=O)(=O)c3ccc(NC(C)=O)cc3)CC2)cc1OC	0.4%	u	-9.4	10.4µM*	14.4
O=C1/C(=C/C=C/c2ccccc2)Oc2c1ccc(O)c2CN1CCN(CCO)CC1	-6.2%	u	20.3	u	10.4
CN(C)CC/C=C1\c2cc(F)ccc2CSc2ccccc21	0.7%	13.1µM*	-5.5	u	-1.8
O=C(/C=C/c1ccnc2ccccc12)c1cccs1	u	62.9%	72.9*	u	37.6*
COc1ccc(S(=O)(=O)N2CCN(C(=O)Cc3ccsc3)CC2)cc1	x	-6.6%	x	-0.6%	x
CNS(=O)(=O)c1cnccc1N1CCN(c2cccc(C(F)(F)F)c2)CC1	-0.2%	u	-13.5	14.7µM*	-3.7
